Sampled rows, rich in hits. Any-hit rate of the full collection: about 3.3%.
12-hLO inh: qHTS Assay for Inhibitors of 12-hLO (12-human lipoxygenase) | Polyunsaturated fatty acid lipoxygenase ALOX12 (Homo sapiens), P18054 | purified 12-hLO, xylenol orange hydroperoxide absorbance | Potency, µM (series often up to 57.1 µM), without a hit: at the top dose activity change, negative = inhibition, actives largely listed as inhibitors | 0.12% of 150,000 active; further: potency means the concentration at half of the fitted maximal effect; on the % scale 0 is the no-effect control and ±100 the full control effect; nearly all actives have a fitted effect of over 55% in size
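Purified human 12hLO (150 nM), preincubated 15 min with compound, then 40 uM arachidonic acid for 30 min, room temperature, Hepes pH 7.0 with 0.01% Triton X-100. Hydroperoxide detected by ferrous iron/xylenol orange; 573/405 nm absorbance ratio gives reaction progress.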
HTT cytoprotect: qHTS Multiplex Assay to Identify Dual Action Probes in a Cell Model of Huntington: Cytoprotection (ATP) | PC12 HTT-Q103 induced, cytoprotection, ATP luminescence, 40 h | Potency, µM (doses to about 56.4 µM), for the others: cytoprotection (ATP increase), hits mostly activators | 0.14% of 230,000 active; further: potency means the concentration at half of the fitted maximal effect; % of control where 0% means no effect; nearly all actives have a fitted effect of over 45% in size
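ATP quantification (ATPlite) reports survival of PC12 cells in which tebufenozide, 100 nM final, switches on Htt exon 1 with 103 glutamines linked to GFP; compounds are titrated.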
IMPase cell inh: qHTS Assay for Identifying the Cell-Membrane Permeable IMPase Inhibitors; Inositol monophosphatase 1 (Rattus norvegicus), P97697; CHO-M1 cells, IP1 accumulation, HTRF TR-FRET ratio; inhibition (IP1 accumulation), % at 46.1 µM; 120,000 tested, under 10 active; AID 901, 2007; active means well fitted curve in the direction sought with a large enough effect in the signal ratio, not every such curve was filed as active; inconclusive means small, poorly fitted or top-dose-only effect, or a change in a side signal; inactive means no such curve, though single readings can be large or run the other way; the % refers to the signal ratio;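 further: cells stimulated with carbachol in lithium chloride buffer; plate controls were DMSO basal wells for no effect and reference inhibitor wells for full effect; higher means more IMPase inhibition seen as more IP1 and lower FRET ratio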
Target sequence (P97697 whole entry, looked up): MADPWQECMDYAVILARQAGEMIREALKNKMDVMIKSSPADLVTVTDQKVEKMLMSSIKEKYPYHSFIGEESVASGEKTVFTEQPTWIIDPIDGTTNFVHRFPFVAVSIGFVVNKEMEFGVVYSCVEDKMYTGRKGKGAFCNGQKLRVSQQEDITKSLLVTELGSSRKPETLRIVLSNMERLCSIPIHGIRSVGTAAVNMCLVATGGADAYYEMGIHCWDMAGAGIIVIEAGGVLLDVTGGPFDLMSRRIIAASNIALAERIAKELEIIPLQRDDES
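The IP-One HTRF competitive assay in carbachol-stimulated CHO-M1 cells quantifies cellular IP1. Compounds spanned up to 46 uM final, and activity is expressed as AC50 from concentration-response fits of the ratio and donor data.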
PNC inhibitor: High Content Assay for Compounds that inhibit the Assembly of the Perinucleolar Compartment; PC3M PTB-GFP, PNC prevalence imaging, 16 h; hits give low values; activity change (PNC), negative = inhibition, % at 10 µM; 3.1% of 140,000 active; AID 2417, 2010;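 active means readout at or below -70, meaning at least 70% loss of cells showing the perinucleolar compartment, a nuclear body marking cancer cells; inconclusive means readout between -30 and a set limit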;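 further: plate controls were DMSO wells for no effect and camptothecin positive control wells for full effect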
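Read-out is percentage of cells bearing a perinucleolar compartment, from automated 20x imaging of fixed, Hoechst-stained PC3M PTB-GFP cells. Cells were seeded 4 h, then exposed 16 h to compound (23 nl of library stock) in duplicate plates.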
HttQ103 aggreg: qHTS Multiplex Assay to Identify Dual Action Probes in a Cell Model of Huntington: Aggregate Formation (GFP); PC12 HttQ103-GFP aggregates, Acumen cytometry, 40 h; Potency, µM (top dose mostly 46.1 µM), inactives show at the highest dose activity change, negative = inhibition, hits mostly inhibitors; 1.1% of 220,000 active; AID 1688, 2009; further: potency means the concentration at half of the fitted maximal effect; on the % scale 0 is the no-effect control and ±100 the full control effect; nearly all actives have a fitted effect of over 60% in size
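Steps: seed 1500 PC12 HTTQ103-GFP cells/well; add tebufenozide, 100 nM final; add compound titration; add ATPLite reagent; quantify GFP aggregates by laser scanning cytometry.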
NPSR antag: qHTS Assay for Antagonists of the Neuropeptide S Receptor: cAMP Signal Transduction | AID 1461, 2008 | Potency, µM (titrated, usually from 38.3 µM), without a hit: at the top dose activity change, negative = inhibition, usual class: inhibitors | CHO-NPSR cells, cAMP TR-FRET, antagonist mode | Q6W5P4 | 1% of 220,000 active; further: potency means the concentration at half of the fitted maximal effect; on the % scale 0 is the no-effect control and ±100 the full control effect; nearly all actives have a fitted effect of over 50% in size
Target sequence (Q6W5P4 whole entry, looked up): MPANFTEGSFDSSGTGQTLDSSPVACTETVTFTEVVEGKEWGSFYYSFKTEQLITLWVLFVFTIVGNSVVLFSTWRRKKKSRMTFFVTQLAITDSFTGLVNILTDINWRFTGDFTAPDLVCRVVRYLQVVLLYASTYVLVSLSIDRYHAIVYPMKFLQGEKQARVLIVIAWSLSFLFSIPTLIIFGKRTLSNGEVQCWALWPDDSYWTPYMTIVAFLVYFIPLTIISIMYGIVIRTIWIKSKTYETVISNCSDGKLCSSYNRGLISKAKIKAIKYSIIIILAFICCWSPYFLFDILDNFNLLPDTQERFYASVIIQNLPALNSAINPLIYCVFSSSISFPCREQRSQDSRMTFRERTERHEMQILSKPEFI
An asterisk follows results filed as active; ? = inconclusive; nt = no result given; [ ] = remark or other dose. Unless noted, the call rests on the fitted dose curve; in most records, active means well fitted curve in the direction sought with a large enough effect; inconclusive means small, poorly fitted or top-dose-only effect, or another doubt; inactive means no such curve, though single readings can be large; an effect the other way counts as inactive or inconclusive.

SMILES	12-hLO inh	HTT cytoprotect	IMPase cell inh	PNC inhibitor	HttQ103 aggreg	NPSR antag
O=C(COC(=O)C1(c2ccccc2F)CCCC1)N1CCc2ccccc21	0%	5%[1.9 µM]	8	5	13%	9%
COc1cc(CN2CCC(C(=O)N3CCCC(C)C3)CC2)cc(OC)c1O (stereo not drawn)	-5%	-5%	3	49	13%	4%[46.1 µM]
c1ccc([C@H](CCN2CCCC2)c2ccccn2)cc1	1%[11.4 µM]	-2%[10 µM]	nt	nt	nt	nt
COc1cccc(CCc2ccccc2OCC[C@@H]2C[C@@H](O)CN2C)c1	3%	-210%	nt	nt	nt	nt
Cc1o[nH]c(=O)c1CCC(N)C(=O)O (stereo not drawn)	nt	-18%	nt	nt	nt	nt
CN(C)S(=O)(=O)c1ccc2[nH]cc(/C=C/c3nc4ccccc4c(=O)n3-c3ccccc3)c2c1	1%	-63%	-3	-80*	?	-13%[46.1 µM]
Cc1ccccc1NC(=O)Nc1ccc(C(F)(F)F)cc1	nt	-49%	nt	nt	11µM*	-2%
CC1CCCCN1c1ncnc(N)c1[N+](=O)[O-] (stereo not drawn)	nt	11%	nt	nt	10µM*	16%
CCCCCCCCNc1nc(Cl)nc(NCCN2CCOCC2)n1	nt	6%[10 µM]	nt	nt	12%[9.22 µM]	2%
O=C(CSc1nnc(-c2cccnc2)o1)c1cc2ccccc2oc1=O	-9%	6%	-7	-99*	?	?
CN(C)CCCN1c2ccccc2Sc2ccc(C(F)(F)F)cc21	-5%	-95%	20[20.6 µM]	-115*	20%	?
O=C(c1ccc2snnc2c1)N1CCSCC1	-8%	-1%	-3	-6	-8%	-8%[46.1 µM]
CN(C)C[C@H]1CCC[C@@H](CN(C)C)C1=O	-6%[11.4 µM]	6%[10 µM]	nt	nt	nt	nt
CCOC(=O)c1c(C)nc(C)c(C(=O)OCC)c1-c1ccc(OC)cc1	1%	2%[10 µM]	8	53	29%[9.22 µM]	21%[7.67 µM]
Cc1ccccc1S(=O)(=O)O[C@@H]1NS(=O)(=O)c2ccccc21	2%[11.4 µM]	11%[10 µM]	nt	nt	nt	nt
O=C(CSc1ccccc1)NN1C(=O)c2ccccc2C1=O	nt	15%[10 µM]	nt	nt	-8%[9.22 µM]	0%
C=CCc1cc(C(=O)N2CCCCC2)ccc1O	-2%	10%[1.9 µM]	3	-81*	22µM*	-1%[46.1 µM]
CC(=O)NCC(=O)N[C@H](CCC(=O)O)C(=O)O	-5%	?	-4	nt	nt	nt
CC1CCC(C(C)C)C(OP(=O)(c2ccc(N(C)C)cc2)C(O)c2cccnc2)C1 (stereo not drawn)	-1%	nt	nt	-114*	2%	-28%
CCOC(=O)c1c(-c2ccc(C)cc2)csc1NC(=O)c1cc2ccccc2oc1=O	-18%	-5%	4	6	-13%[9.22 µM]	10µM*
O=C(NC(=S)Nc1nc2c(s1)CCCC2)c1ccc(C(=O)c2ccccc2)cc1	3%	nt	nt	-124*	-3%	-24%
O=C(NCc1nc(-c2ccccc2)no1)c1ccc2c(c1)OCO2	-5%	26%	8	?	-6%	1%[46.1 µM]
O=C(NC(=S)N(Cc1ccccc1)c1ccccn1)C1CCCCC1	-20%	2%[10 µM]	nt	-103*	8%	13%
O=C(Nc1cccc(-c2nc3cccnc3s2)c1)c1ccco1	-2%	-55%	2	-7	16µM*	-14%[46.1 µM]
O=C(O)c1cc(-c2cccc(Cl)c2)nc2nc(N3CCCCC3)sc12	-4%	3%[10 µM]	nt	-86*	2%	-46%
SMILES	12-hLO inh	HTT cytoprotect	IMPase cell inh	PNC inhibitor	HttQ103 aggreg	NPSR antag
CCC(Sc1nncn1C)C(=O)Nc1ccccc1OC (stereo not drawn)	-3%	14µM*	-6	4	6%	21%[46.1 µM]
CCCCCCc1cc2cc(-c3nnc(-c4cc(OC)c(OC)c(OC)c4)o3)c(=O)oc2cc1O	12%	-4%[10 µM]	-8	2	2.8µM*	-16%[46.1 µM]
NCCC(=O)N[C@@H](Cc1cnc[nH]1)C(=O)O	0%	7%[1.9 µM]	-5	nt	nt	nt
CC(=O)[C@@H]1[C@H]2[C@H](C(=O)[C@H]3OC[C@@H]2O3)[C@H]2C=Cc3ccccc3N21	-9%	8%[1.9 µM]	?	nt	nt	nt
O=C(NCCc1ccccc1)c1ccccc1F	nt	-10%[10 µM]	nt	nt	5%[9.22 µM]	-10%
CC1(C)CC(=O)C(C(C2=C(O)CC(C)(C)CC2=O)c2ccc(Cl)c([N+](=O)[O-])c2)C(=O)C1 (stereo not drawn)	nt	15%[10 µM]	nt	nt	11%[9.22 µM]	-8%
Cc1c(C(=O)OC2CCCCC2)[nH]c2c1C(=O)CC(c1ccc(C(C)(C)C)cc1)C2 (stereo not drawn)	nt	nt	3	nt	nt	nt
CC(C)Cn1c(N)c(C(=O)CSc2ccc3c(c2)OCCO3)c(=O)n(C)c1=O	2%	-26%	21	2	2µM*	-1%[46.1 µM]
Fc1cccc(Nc2cc(-n3cccn3)ncn2)c1	6%	10%[10 µM]	?	-12	13µM*	-7%[46.1 µM]
COc1cccc(N=Nc2c(N)[nH]n3c(=O)cc(-c4ccccc4)nc23)c1	3%	-77%	5	12	10µM*	-29%[46.1 µM]
CN(C)c1ccc(-c2cccc(C3CC=CC4C3C(=O)N(Cc3ccccc3)C4c3ccc(C(F)(F)F)cc3)c2)cc1 (stereo not drawn)	nt	-48%[10 µM]	nt	nt	-33%[9.22 µM]	-19%
O=C(NCc1ccco1)C(c1cccs1)N(C(=O)C1COc2ccccc2O1)c1cccc(O)c1 (stereo not drawn)	-8%	-14%[10 µM]	6	-116*	5%	-26%[46.1 µM]
CCOc1ccc(C(=O)NCCc2ccc3c(c2)OCCO3)cc1	nt	nt	nt	nt	5µM*	3%
CC(C)(C)C(=O)Nc1ccccc1C(=O)Nc1ccncc1	-2%	12%[10 µM]	-12	-100*	-6%	-6%[46.1 µM]
O=C(NCCSCc1ccco1)Nc1cccc(Cl)c1	2%	-10%[10 µM]	6	-84*	-5%	-8%[46.1 µM]
NC(=S)NS(=O)(=O)c1ccc(N)cc1	nt	37%	nt	nt	26%	nt
COC(=O)[C@]1(C)CCC[C@]2(C)c3ccc(C(C)C)cc3C(=O)CC12 (stereo partly drawn)	-12%	nt	nt	nt	nt	nt
CC1=C(C(=O)Nc2ccccc2)C2(CCCCC2)C(C(N)=O)C(=S)N1 (stereo not drawn)	-1%	-25%[10 µM]	nt	9	15%	6%
O=C(CSc1nnc2scc(-c3ccc(Cl)cc3)n12)NCc1ccc2c(c1)OCO2	-3%	-18%[0.074 µM]	11	-86*	-4%	-9%[46.1 µM]
O=C(Nn1c(-c2ccncc2)nc2ccccc2c1=O)c1ccc([N+](=O)[O-])cc1Cl	nt	1%	nt	nt	2%	2%
CCc1ccccc1-n1c(SCC(=O)NC)nnc1-c1cccnc1	1%	-1%[10 µM]	9	-122*	13%	1%[46.1 µM]
C(=N\N1CCN(Cc2ccccc2)CC1)/c1cccnc1	-2%	-14%[10 µM]	nt	-116*	-7%	25%
Cc1cc(Nc2ccccc2)nc(NCc2ccccc2)n1	-9%	7%[10 µM]	14	?	6.3µM*	3%[46.1 µM]
C[C@@H](C(=O)Nc1ccc2ccccc2c1)[C@@H]1C[C@@]1(C)[C@@H](NS(=O)(=O)c1ccc(-c2ccccc2)cc1)c1ccccc1	1%	10%	nt	nt	nt	nt
O=C(CCN1C(=O)/C(=C/C=C/c2ccccc2)SC1=S)Nc1cccnc1	-1%	6%[10 µM]	nt	-108*	?	-43%

From PubChem BioAssay
